# Assay outcomes: PubChem, National Center for Advancing Translational Sciences (NCATS)
# Only some compounds are listed: those with a hit (about 11% of all), similar ones and a draw of the others.
# AMA1 RON2 block – qHTS for Inhibitors of AMA1-RON; Towards Development of Antimalarial Drug Lead: Primary Screen; AlphaScreen AMA1-biotinylated RON2 peptide binding; Potency, µM (top dose mostly 58.2 µM), inactives show top-dose activity change, negative = inhibition, hits mostly inhibitors; Plasmodium falciparum AMA1 (3D7) - RON2 peptide interaction; 360,000 tested, 0.2% active; AID 720542, 2013;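 also: 0% = vehicle wells and -100% = peptide control; nearly all actives have a fitted effect of over 45% in size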
#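 AMA1 (3D7) with his tag at 25 nM final met compounds first, then biotinylated RON2 peptide at 25 nM; detection used donor plus acceptor beads, 10 µg/mL apiece, read by AlphaScreen after 30 min at room temperature.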
# Pf growth 48h – Primary qHTS for delayed death inhibitors of the malarial parasite plastid, 48 hour incubation; P. falciparum luciferase growth in erythrocytes, 48 h; Potency, µM (top dose mostly 28.7 µM), for inactives: top-dose activity change, negative = inhibition, usual class: inhibitors; 310,000 tested, 5.9% active
#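 Here the parasites carry a stable luciferase gene and grow inside erythrocytes in Albumax-based RPMI medium with compound for one erythrocytic cycle. Activity is scored as loss of luminescent signal.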
# Pf growth 96h – Primary qHTS for delayed death inhibitors of the malarial parasite plastid, 96 hour incubation; Potency, µM (doses to about 28.7 µM), for the others: at the top dose activity change, negative = inhibition, usual class: inhibitors; P. falciparum luciferase reporter growth, 96 h; 320,000 tested, 6.9% active
#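 Delayed-death screen, second-generation endpoint: infected erythrocytes, 2% hematocrit, 0.05% parasitemia final; 96 hours at 37 C, 5% CO2; luciferase detection reagent; luminescence decrease equals reduced growth.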
# AmpC inh no detg – qHTS Inhibitors of AmpC Beta-Lactamase (assay without detergent). Potency, µM (doses to about 57.1 µM), without a hit: top-dose activity change, negative = inhibition, actives largely listed as inhibitors. 330,000 tested, 0.52% active. AID 485341, 2010. AmpC nitrocefin hydrolysis, absorbance 480 nm, 0.0001% Triton. P00811;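 also: plate controls were no compound for no effect and no enzyme for full effect; nearly all actives have a fitted effect of over 20% in size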
# Target sequence (P00811 whole entry, looked up): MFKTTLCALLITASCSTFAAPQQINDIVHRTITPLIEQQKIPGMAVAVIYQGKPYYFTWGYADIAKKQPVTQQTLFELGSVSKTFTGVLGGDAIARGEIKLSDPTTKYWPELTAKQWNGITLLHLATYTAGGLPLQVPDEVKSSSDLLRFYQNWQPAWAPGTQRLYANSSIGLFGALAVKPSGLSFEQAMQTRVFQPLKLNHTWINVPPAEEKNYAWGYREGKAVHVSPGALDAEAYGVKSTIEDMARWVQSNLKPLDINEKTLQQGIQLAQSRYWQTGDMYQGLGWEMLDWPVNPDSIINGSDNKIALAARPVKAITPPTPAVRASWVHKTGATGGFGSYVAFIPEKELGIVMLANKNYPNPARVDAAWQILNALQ
#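 20 mM phosphate pH 7.0 + 0.01% (detergent screen) or 0.0001% Triton X-100; 5.3 nM AmpC reagent; cpd preinc 15 min RT; nitrocefin (800 uM stock) to start; A480 q20 s × 4 min; Activity was normalised to no-enzyme and no-compound control wells.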
# HCV inhibitor – qHTS Assay for Inhibitors of Hepatitis C Virus (HCV) | Huh7.5.1 HCVcc-Cre infection, luciferase reporter, 44 h | 340,000 tested, 3.4% active | Potency, µM (titrated, usually from 41.8 µM), for the others: top-dose activity change, negative = inhibition, most hits filed as inhibitors
#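 Cells seeded at 1,000/well and cultured 4 h, then compounds added followed by HCVcc-Cre virus (~0.5 moi). After 44 h further culture, luciferase substrate was added, plates held 15 min at room temperature, and luminescence read for 15 sec.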
# AmpC detergent – qHTS Inhibitors of AmpC Beta-Lactamase (assay with detergent); P00811; AmpC hydrolysis of nitrocefin, absorbance 480 nm, 0.01% Triton; Potency, µM (doses to about 114 µM), without a hit: at the top dose activity change, negative = inhibition, usual class: inhibitors; 370,000 tested, 0.041% active; AID 485294, 2010;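 also: 0% = no-compound wells and -100% = no-enzyme wells; nearly all actives have a fitted effect of over 25% in size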
#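 20 mM phosphate pH 7.0 + 0.01% (detergent screen) or 0.0001% Triton X-100; 5.3 nM AmpC reagent; cpd preinc 15 min RT; nitrocefin (800 uM stock) to start; A480 q20 s × 4 min; Activity was normalised to no-enzyme and no-compound control wells.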
# The depositor's hits bear a star; u = inconclusive; x = no result shown; [ ] = remark or other dose. Calls follow the shape of the dose curve; as a rule, active = well fitted curve in the direction sought with a large enough effect; inconclusive = small, poorly fitted or top-dose-only effect, or another doubt; inactive = no such curve, though single readings can be large; an effect the other way counts as inactive or inconclusive. Unless noted, % is scaled to controls: 0 for no effect and ±100 for the full control effect; potency is read from the fitted curve at half-maximal effect.
SMILES,AMA1 RON2 block,Pf growth 48h,Pf growth 96h,AmpC inh no detg,HCV inhibitor,AmpC detergent
N#CC1=C(N)OC2=C(CCc3ccccc32)C1c1ccccc1 (centres undefined),-9%,12µM*,27%,-38%,u,-8%
O=C(c1ccc2c(=O)n(-c3ccccc3)c(=O)[nH]c2c1)N1CCN(c2ccc(F)cc2)CC1,10%,-16%,38%,-8%,u,u
Cc1ccc(C(=O)N2CC(=O)Nc3ccc(Br)cc3C2c2ccc(F)cc2)cc1C (centres undefined),x,x,x,x,x,6%
Cc1oc(-c2ccccc2Cl)nc1Cn1c(SCc2cccc(F)c2)nc2cccnc21,x,x,x,x,x,13%
O=C(NCCN1CCCCC1)c1ccc(Cn2c(SCc3ccc(F)cc3)nc3cccnc32)cc1,x,x,x,x,x,0%
COc1ccc(CCNC(=O)CSc2cn(CCNC(=O)c3cccc(C(F)(F)F)c3)c3ccccc23)cc1OC,x,x,x,x,x,0%
Cc1onc(-c2c(Cl)cccc2Cl)c1C(=O)c1c[nH]c(C(=O)NCC2CCCO2)c1 (centres undefined),3%,10µM*,u,9%,11µM*,-14%
Cc1ccc2cc(C#N)c(N3CCCN(C(=O)C4CCCO4)CC3)nc2c1 (centres undefined),7%,2.9µM*,u,74%,1%,1%
CCCNC(=O)c1cnc2c(-c3ccc(OCC)c(OCC)c3)c(C)nn2c1-c1ccccc1,x,x,x,x,x,25%
O=C(C1CCN(S(=O)(=O)c2cccc3cccnc23)CC1)N1CCN(C2CCCCC2)CC1,6%,u,15%,113%,u,4%
O=C(NNc1nc(=O)c2cccnc2s1)c1ccccc1O,75%,u,8%,-38%,3.2µM*,-2%
Cc1ccc(S(=O)(=O)N(C)c2ccc(C(=O)Nc3ccc(C)cn3)cc2)cc1,-5%,12µM*,u,-27%,5µM*,-4%
CCCCCCSc1ccc([C@H]2N[C@@](C)(C(=O)OC)[C@H]3C(=O)N(C)C(=O)[C@@H]23)cc1,-7%,15µM*,u,235%,u,-7%
COc1ccccc1N1CCN(c2ccc(=O)n(CC(=O)O)n2)CC1,x,x,x,x,x,5%
CCCn1c2ccccc2c2cnn(CC(=O)NCCc3ccc(C)cc3)c(=O)c21,x,x,x,x,x,4%
COc1ccc(C(=O)C2CCCN(C(=O)CCc3scnc3C)C2)c(C)c1 (centres undefined),-22%,2.3µM*,260%,-11%,u,0%
CCOc1ccc(N(Cc2ccc(OC)c(OC)c2)C(=O)c2ccco2)cc1,-3%,12µM*,15%,79%,-24%,6%
CN(C)CCNC(=O)/C(=C/c1ccc(-c2cccc([N+](=O)[O-])c2)o1)NC(=O)c1ccccc1,-8%,13µM*,u,29%,10µM*,0%
COc1ccc(-c2csc(N)n2)cc1F,-5%,249%,152%,-9%[11.4 µM],5%,-8%
CCOC(=O)c1c(C)[nH]c(C)c1S(=O)(=O)N1CCCC(C(=O)Nc2ccc(OC)c(OC)c2)C1 (centres undefined),x,x,x,x,x,8%
O=c1[nH]c2cc3c(cc2cc1CN(Cc1nnnn1CC1CCCO1)C1CCCCC1)OCO3 (centres undefined),-2%,u,-13%,-31%,-4%,4%
COc1cccc(NC(=O)Cn2c(=O)n(C)c(=O)c3sc4c(c32)COC(C)(C)C4)c1,-13%,4.1µM*,2.6µM*,-12%,11%,-1%
CCc1noc(C)c1C(=O)N1CCCSC1=Nc1ccccc1C(C)C,-7%,15µM*,6.6µM*,53%,3%,0%
